Laboratory results published in PubChem BioAssay AID1619 (SRMLSC, 2009).
About 830 (0.38%) of roughly 220,000 compounds were called active.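 How the source made its calls: active means compound inhibiting the enzyme by more than half at any dose during confirmatory dose-response retesting; inconclusive means strong single-dose inhibitors picked by rank but not retested; inactive means the rest.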 These entries were drawn from the full list. Measured potencies and affinities stand elsewhere.

Target: Leucine aminopeptidase (Plasmodium falciparum (isolate 3D7)) (UniProt Q8IL11)
Test: P. falciparum M17LAP inhibitors, primary screen, biochemical, fluorogenic H-Leu-NHMec substrate, 1536-well (AID 1619);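 further: plate controls were full reaction with DMSO carrier for no effect and no enzyme background for full effect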
Conditions: recombinant M17LAP, H-Leu-NHMec fluorogenic kinetic assay; at 30 µM; hits give high values

Chain of Leucine aminopeptidase (Plasmodium falciparum (isolate 3D7)) (Q8IL11 whole entry, looked up): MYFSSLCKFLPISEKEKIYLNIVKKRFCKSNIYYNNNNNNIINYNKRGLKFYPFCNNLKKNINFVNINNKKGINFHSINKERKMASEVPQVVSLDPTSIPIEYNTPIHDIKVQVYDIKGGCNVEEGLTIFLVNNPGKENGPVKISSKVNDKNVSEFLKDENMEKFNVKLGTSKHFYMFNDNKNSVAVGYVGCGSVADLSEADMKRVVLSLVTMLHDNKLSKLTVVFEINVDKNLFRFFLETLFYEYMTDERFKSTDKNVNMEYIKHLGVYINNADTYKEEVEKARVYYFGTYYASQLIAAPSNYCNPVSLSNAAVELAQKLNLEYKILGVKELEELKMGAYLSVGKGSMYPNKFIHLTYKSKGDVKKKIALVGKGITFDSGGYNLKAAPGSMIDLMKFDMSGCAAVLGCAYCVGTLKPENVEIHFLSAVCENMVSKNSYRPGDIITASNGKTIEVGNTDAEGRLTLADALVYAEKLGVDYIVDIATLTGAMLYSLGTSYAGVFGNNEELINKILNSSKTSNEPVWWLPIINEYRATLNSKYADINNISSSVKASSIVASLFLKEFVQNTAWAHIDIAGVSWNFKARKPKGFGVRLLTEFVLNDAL

inhibition, inactive:
COc1ccc(CN2CCN(C)CC2)cc1OCc1ccccc1 -2.4%
Cc1ccc(C(=O)N2CCSC2=S)cc1 8.96%
CCc1nc(Sc2nc(C)cc(C)n2)c2oc3ccccc3c2n1 -4.31%
CCOC(=O)c1ccc(S(=O)(=O)NNC(=O)COc2ccccc2C)cc1 -5.37%
O=C(CSc1nnc(CN2CCCCCC2=O)n1-c1ccccn1)NCC(F)(F)F -5.65%
C/C(=C\c1ccccc1)CN1CCC(C(=O)N2CCC(C)CC2)CC1 1.41%
COCc1nnc(NC(=O)c2cc(C(=O)OC)cc([N+](=O)[O-])c2)s1 6.44%
COCCSc1nnc(NC(=O)c2ccc([N+](=O)[O-])cc2)s1 -6.15%
CCc1nn(-c2ccccc2)c(N)c1-c1ccc(OC)c(OC)c1 1.87%
COc1cc(/C=C/c2ccc3cccc([N+](=O)[O-])c3n2)ccc1OCC(=O)O 20.7%
COC(=O)c1ccc(/C=C/c2ccc3cccc(OC)c3n2)cc1 0.52%
CSc1ccc(/C=C/c2ccc3cccc(O)c3n2)cc1 14.9%
O=[N+]([O-])c1ccc(/C=C/c2ccc3cccc([N+](=O)[O-])c3n2)cc1 -6.24%
CCCn1nnc(NC(=O)c2ccco2)n1 -183%
CCC(C)n1c(SCC(=O)NC(=O)Nc2ccc3c(c2)OCCO3)nc2ccccc2c1=O (stereo unspecified) -1.6%
CCOC(=O)c1cn2nc(Oc3ccc(OC)cc3)ccc2n1 9.2%
CCCCCOC(=O)NC1CCS(=O)(=O)C1 (stereo unspecified) -3.96%
CCOC(=O)C1(CCSC)NC(c2ccco2)C2C(=O)N(CC)C(=O)C21 (stereo unspecified) 5.79%
CC(C)C(=O)NCCc1c[nH]c2ccccc12 3.48%
CCC(=O)NCCc1c[nH]c2ccccc12 -4.01%
CSc1n[nH]c(=O)n1-c1ccc(Cl)cc1 -4.84%
Cc1sc(NC(=O)c2ccc(Cl)s2)c(C(N)=O)c1C -3.24%
O=[N+]([O-])c1ccc(Sc2ccccc2)nc1 -3.15%
O=[N+]([O-])c1ccc(Sc2ccccn2)nc1 6.7%
Cc1ccc2oc(=O)c3cnn(CC(=O)NCCc4ccsc4)c3c2c1 11.8%
CCOC(=O)Cn1nnnc1CN(Cc1ccc(OC)cc1)Cc1cc2cc(CC)ccc2[nH]c1=O 7.13%
CCc1cccc2c(=O)c(C(=O)N3CCCCCC3)c[nH]c12 3.21%
CCN1CCc2c(OCC(=O)N3CCCc4ccccc43)cccc2C1=O 0.37%
CCc1c(C)sc(NC(=O)C2CCCCC2C(=O)O)c1C(N)=O (stereo unspecified) 50.6%
Cc1sc(NC(=O)CCC(=O)O)c(C(N)=O)c1-c1ccccc1 18%
CCc1ccc(-c2c(C)sc(NC(C)=O)c2C(N)=O)cc1 41.9%
Cc1sc(NC(=O)/C=C/C(=O)O)c(C(N)=O)c1-c1ccc(C(C)(C)C)cc1 21.9%
CC(C)=C1C2CCC1C(C(=O)Nc1sc(C)c(-c3ccc(C(C)C)cc3)c1C(N)=O)C2C(=O)O (stereo unspecified) -4%
COC(=O)c1c(NC(=O)/C=C/C(=O)O)sc(C)c1-c1ccc(C(C)C)cc1 15.5%
Cc1sc(NC(=O)C2C3CCC(C3)C2C(=O)O)c(C(N)=O)c1-c1ccc(C(C)(C)C)cc1 (stereo unspecified) 39.7%
Cc1sc(NC(=O)C2CCCCC2C(=O)O)c(C(N)=O)c1C (stereo unspecified) 45%
COc1ccccc1-c1n[nH]c(=S)n1N -6.79%
COC(=O)/C(=C/c1ccccc1)NC(=O)c1ccco1 0.48%
COC(=O)c1ccc(CN2CCN(Cc3ccc(F)cc3)C(CCO)C2)cc1 (stereo unspecified) -9.03%
Cc1ccc(NC(=O)C(CC(C)C)NC(=O)C2CCC(C)CC2)nc1 (stereo unspecified) -1.65%
CC(C)NC(=O)COC(=O)c1ccc(Cl)c(S(=O)(=O)N2CCCC2)c1 4.58%
Cc1ccc2cc(CCNC(=O)c3ccco3)c(=O)[nH]c2c1C -13.9%
O=C(CCC(=O)NNC(=O)COc1ccccc1)NCc1ccccc1 -10.8%
CC(=O)C1=C(O)C(=O)N(CCCO)C1c1ccccc1 (stereo unspecified) 27.1%
O=C(c1ccc(S(=O)(=O)N2CCCCC2)cc1)N(c1ccccn1)C1CCCCC1 0.89%
O=[N+]([O-])c1ccc(N2CCCC2)cc1NC(c1ccccc1)c1ccccc1 8.49%
CCOc1ccc(NC(=O)C(=O)N/N=C\c2ccc(CNS(=O)(=O)c3ccccc3)o2)cc1 0.49%
O=Cc1cc(N=Nc2ccccc2Cl)ccc1O 40.2%
O=C1CCCC(O)=C1N=Nc1cccc(C(=O)O)c1 46.3%
O=C(NCc1ccccc1)c1sc(=S)n2c1[nH]c(=O)c1ccccc12 27.9%
CCCCCNC(=O)c1ccc2c(=O)[nH]c3c(C(=O)NCC4CCCO4)sc(=S)n3c2c1 (stereo unspecified) 53.8%
O=C(NC1CCCCC1)c1sc(=S)n2c1[nH]c(=O)c1ccccc12 24.2%
Cc1ccc(CNC(=O)c2ccc3c(=O)[nH]c4c(C(=O)NCC5CCCO5)sc(=S)n4c3c2)cc1 (stereo unspecified) 1.99%
Cc1ccc(Nc2nc(N)nc(CSc3nnc(-c4ccncc4)o3)n2)cc1 -3.96%
O=c1cc(C(Cl)(Cl)Cl)oc2c1ccc1ccccc12 -3.47%
CC(=O)C1=C(O)C(=O)N(c2ccc(S(N)(=O)=O)cc2)C1c1ccc([N+](=O)[O-])cc1 (stereo unspecified) 23%
Cc1ccc(N2CC(=O)Nc3c(oc4nc(-c5ccccc5)cc(C)c34)C2=O)cc1 -16.6%
Cc1cc(=O)[nH]c(SCC(=O)c2ccccc2)c1C#N 16.9%
Cc1cc(=O)[nH]c(SCC(=O)O)c1C#N 2.48%
CCOC(=O)CSc1[nH]c(=O)cc(C)c1C#N 17%
COC(=O)CSc1[nH]c(=O)cc(C)c1C#N 0.03%
